The values below come from ChEMBL document CHEMBL3988442, “University of Dundee, Small-Polar-MMV Screening Library” (2021).

About 13,000 (27%) of roughly 48,000 compounds showed an effect of 50% or more. The list shows a part of the results.

The test system of the assay is Wolbachia pipientis. In words: Anti-Wolbachia Cell-Based Screen. In kind it is functional. The note with it: 5 µM. Further details: scale not given: in the data most compounds retested in dose-response had high values.
For the molecule `CCn1cnnc1CNC(=O)NCC(C(C)C)N1CCOCC1` (stereo not drawn), the “Percent Effect” value worked out at -2.117%.
Take `CC(C)NC(=O)N1CCOC2(CCCN(c3ncccc3F)C2)C1.O=C(O)C(F)(F)F` (stereo not drawn): the “Percent Effect” value came out at 108.5%.
With `Cc1cc(C)nc(Nc2cncc(C3CCCN(S(C)(=O)=O)C3)n2)n1` (stereo not drawn) the figure was 101.3%; with `CCc1nnc(CN2CCN(C(C)=O)CC2)o1`, -9.857%.
The value for `Cc1ccc(NS(C)(=O)=O)c(C(=O)NCCC(=O)NC(C)C)c1` was -8.186%; that for `CCCc1cc(C(=O)NC(COC)c2ccnn2C)no1` (stereo not drawn) was 98.08%; that for `CC(C)(C)c1nccc(N2CCC(OCCN3CCCCC3)C2)n1` (stereo not drawn) was 4.599%.
For the molecule `Cc1cc(N[C@H]2CCCN(Cc3ccccc3)C2)n2nc(C)cc2n1`, the “Percent Effect” value is -7.34%.
As to `Cc1csc([C@H]2C[C@@H]3CCN(Cc4cnn(C)c4)C[C@H]3O2)n1`, the “Percent Effect” value is reported as 5.32%.
The value for `Cc1nc(C)n(CC2CCCN(Cc3noc(C)n3)C2)n1` (stereo not drawn) was 96.94%.
Consider `CS(=O)(=O)c1nccn1Cc1ccc(C(N)=O)cc1`, for which the “Percent Effect” value is -9.833%.
With `Cn1c(=O)oc2ccc(NC(=O)N3CCOCC3)cc21` the figure was 0.8661%; with `CC(C)S(=O)(=O)N1C[C@H]2OC(=O)N(CCc3cccc(Cl)c3)[C@H]2C1`, -13.46%.
With `Cc1cc(N2CCCC(OC(=O)CCN3CCCC3=O)C2)nc(C)n1` (stereo not drawn) the figure was -12.05%; with `N[C@H]1CN(C(=O)CCc2cc(Cl)no2)C[C@@H]1c1ccccc1`, 0.8182%; with `CN(C)Cc1cnc(C2CN(C(=O)c3ccccc3Cl)CCO2)[nH]1` (stereo not drawn), 174.9%.
For the molecule `COc1ccccc1N1CCC(CNC(=O)CN2CSCC2=O)C1` (stereo not drawn), the “Percent Effect” value is -5.034%.
With `CCOCC(O)CN1CCN(C(=O)c2cc(F)ccc2C)CC1` (stereo not drawn), the “Percent Effect” value is recorded as -5.879%.
With `O=C(CCCN1CCCCC1)N1CCN(C(=O)c2ccc[nH]2)CC1` the figure was 1.236%; with `NC(=O)C1(c2cnccn2)CCCN1Cc1ccc(F)c(F)c1` (stereo not drawn), 80.27%.
The value for `Cc1c(C(=O)NS(=O)(=O)c2ccc(F)cc2)cnn1CC(C)C` was 6.603%; that for `c1cc(-c2noc(-c3cc(C4CC4)on3)n2)cc(N2CCCCC2)n1` was -2.255%; that for `CCCc1nnc(NC2CCN(CCO)CC2)o1` was -14.34%.
With `CN(C)C1CCN(Cc2cnc(S(C)(=O)=O)n2CC2CCCCC2)C1` (stereo not drawn) the figure was -18.29%.
`CC(C)CN(C)Cc1c[nH]nc1-c1ccc(F)cc1F`: the “Percent Effect” value is given as -3.52%.
For the molecule `O=C1CC2(CCN(c3nncs3)C2)CN1c1cncnc1` (stereo not drawn), the “Percent Effect” value is 102.2%.
With `CCn1cc(CN2CCCN(C(=O)c3ccc(C)nc3)CC2)cn1` the figure was 109.5%.
With `c1cnn(CC2CCCN2c2ncnc3sccc23)c1` (stereo not drawn) the figure was -19.57%.
